Among the data in PubChem BioAssay (EPA / NIEHS) are outcome and AC50 values, retold here.

Structures are written as SMILES. Activity calls are given as the source filed them. The calls were made as follows: active = hit-call score of the fitted dose curve at least 0.9, where 1 is the maximum; inactive = score below 0.9.

Read-out in test [1]: Urokinase-type plasminogen activator receptor (uPAR), PLAUR (gene 5329)
The experiment in a line: BSK_BE3C_uPAR: BioMAP Diversity Plus: BE3C Assay for Urokinase-type plasminogen activator receptor (uPAR) Biomarker Activity (AID 2283039).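 Also: uPAR protein level measured by ELISA on the cells; cells exposed to compound for one day before measurement.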 Particulars: primary human bronchial epithelial cells; actives raise or lower the signal. In a few lines: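 ELISA readout of uPAR on human lung primary bronchial epithelial cells, 24 h post-dosing. Bidirectional curve fit relative to DMSO vehicle baseline; gain or loss of signal both scored.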

Read-out in test [2]: Interleukin-6 (IL6), IL6 (gene 3569)
The experiment in a line: BSK_CASM3C_IL6: BioMAP Diversity Plus: CASM3C Assay for Interleukin-6 (IL6) Biomarker Activity for (AID 2283040). Particulars: primary human coronary artery smooth muscle cells; actives raise or lower the signal.

Read-out in test [3]: Tissue plasminogen activator (tPA), PLAT (gene 5327)
The experiment in a line: BSK_BE3C_tPA: BioMAP Diversity Plus: BE3C Assay for Tissue plasminogen activator (tPA) Biomarker Activity (AID 2283041).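 Also: tPA level quantified by ELISA one day after compound addition.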 The note with it: primary human bronchial epithelial cells; actives raise or lower the signal. In a few lines:
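ELISA read-out of tPA on human primary bronchial epithelial cells, 24 h post-dosing; bidirectional fit vs DMSO negative control/baseline.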

Read-out in test [4]: Interleukin-8 (IL8), CXCL8 (gene 3576)
The experiment in a line: BSK_CASM3C_IL8: BioMAP Diversity Plus: CASM3C Assay for Interleukin-8 (IL8) Biomarker Activity (AID 2283042).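 Also: IL-8 protein level quantified by ELISA.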 Particulars: primary human coronary artery smooth muscle cells; actives raise or lower the signal.

Read-out in test [5]: Human Leukocyte Antigen - DR isotype (HLADR), HLA-DRA (gene 3122)
The experiment in a line: BSK_CASM3C_HLADR: BioMAP Diversity Plus: CASM3C Assay for Human Leukocyte Antigen - DR isotype (HLADR) Biomarker Activity (AID 2283043).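 Also: cell-surface HLA-DR protein level quantified by ELISA.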 The note with it: primary human coronary artery smooth muscle cells; actives raise or lower the signal.

Read-out in test [6]: Macrophage colony-stimulating factor (MCSF), CSF1 (gene 1435)
Put plainly: BSK_CASM3C_MCSF: BioMAP Diversity Plus: CASM3C Assay for Macrophage colony-stimulating factor (MCSF) Biomarker Activity (AID 2283044).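 Also: M-CSF protein amount quantified by ELISA after 24 h exposure.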 Particulars: primary human coronary artery smooth muscle cells; actives raise or lower the signal.

Read-out in test [7]: Low-density lipoprotein receptor (LDLR), LDLR (gene 3949)
The experiment in a line: BSK_CASM3C_LDLR: BioMAP Diversity Plus: CASM3C Assay for Low-density lipoprotein receptor (LDLR) Biomarker Activity (AID 2283045).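 Also: LDLR protein level on the cell surface quantified by ELISA.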 Particulars: primary human coronary artery smooth muscle cells; actives raise or lower the signal.

Read-out in test [8]: Monocyte Chemoattractant Protein-1 (MCP1), CCL2 (gene 6347)
Put plainly: BSK_CASM3C_MCP1: BioMAP Diversity Plus: CASM3C Assay for Monocyte Chemoattractant Protein-1 (MCP1) Biomarker Activity (AID 2283046).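 Also: MCP-1 level quantified by ELISA 24 h after dosing.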 The note with it: primary human coronary artery smooth muscle cells; actives raise or lower the signal.

Test [9] in a line: BSK_CASM3C_Proliferation: Cell Proliferation Assessment in the BioMAP Diversity Plus: CASM3C Assay (AID 2283047).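 Also: sulforhodamine B total protein stain as relative cell number at 560 nm; sub-confluent cells exposed 48 h before staining; fitted both ways against DMSO so gain or loss of cell number.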 Particulars: primary human coronary artery smooth muscle cells.
Read-out in test [10]: Monokine induced gamma interferon (MIG), CXCL9 (gene 4283)
Put plainly: BSK_CASM3C_MIG: BioMAP Diversity Plus: CASM3C Assay for Monokine induced gamma interferon (MIG) Biomarker Activity (AID 2283048).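 Also: MIG protein level measured by ELISA.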 Particulars: primary human coronary artery smooth muscle cells; actives raise or lower the signal.

Read-out in test [11]: serum amyloid A (SAA), SAA1 (gene 6288)
The experiment in a line: BSK_CASM3C_SAA: BioMAP Diversity Plus: CASM3C Assay for serum amyloid A (SAA) Biomarker Activity (AID 2283049).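 Also: SAA protein level quantified by ELISA.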 The note with it: primary human coronary artery smooth muscle cells; actives raise or lower the signal.

Test [12] is described as follows: BSK_CASM3C_SRB: Viability Assessment in the BioMAP Diversity Plus: CASM3C Assay (AID 2283050).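 Also: cells exposed to compound for 24 h.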 Particulars: primary human coronary artery smooth muscle cells.
Read-out in test [13]: Thrombomodulin, THBD (gene 7056)
Put plainly: BSK_CASM3C_Thrombomodulin: BioMAP Diversity Plus: CASM3C Assay for Thrombomodulin Biomarker Activity (AID 2283051).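 Also: thrombomodulin protein level measured by ELISA 24 h after dosing.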 The note with it: primary human coronary artery smooth muscle cells; actives raise or lower the signal.

Read-out in test [14]: Tissue Factor, F3 (gene 2152)
Put plainly: BSK_CASM3C_TissueFactor: BioMAP Diversity Plus: CASM3C Assay for Tissue Factor Biomarker Activity (AID 2283052).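 Also: cell surface tissue factor protein level read by ELISA.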 Particulars: primary human coronary artery smooth muscle cells; actives raise or lower the signal.

Read-out in test [15]: Interferon-gamma inducible Protein 10 (IP10), CXCL10 (gene 3627)
The experiment in a line: BSK_hDFCGF_IP10: BioMAP Diversity Plus: hDFCGF Assay for Interferon-gamma inducible Protein 10 (IP10) Biomarker Activity (AID 2283053). The note with it: primary human foreskin fibroblasts; actives raise or lower the signal. Put shortly: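 ELISA read-out of IP-10 (CXCL10) from primary human skin fibroblasts, 24 h after compound addition. Gain or loss of signal versus DMSO baseline, bidirectional curve fitting.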

Read-out in test [16]: Urokinase-type plasminogen activator receptor (uPAR), PLAUR (gene 5329)
Put plainly: BSK_CASM3C_uPAR: BioMAP Diversity Plus: CASM3C Assay for Urokinase-type plasminogen activator receptor (uPAR) Biomarker Activity (AID 2283054).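 Also: cell-surface uPAR protein level quantified by ELISA.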 The note with it: primary human coronary artery smooth muscle cells; actives raise or lower the signal.

Read-out in test [17]: Vascular cell adhesion molecule 1 (VCAM1), VCAM1 (gene 7412)
Put plainly: BSK_CASM3C_VCAM1: BioMAP Diversity Plus: CASM3C Assay for Vascular cell adhesion molecule 1 (VCAM1) Biomarker Activity (AID 2283055).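 Also: VCAM-1 protein level quantified by ELISA on the cells.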 Particulars: primary human coronary artery smooth muscle cells; actives raise or lower the signal.

Read-out in test [18]: Collagen III, COL3A1 (gene 1281)
Put plainly: BSK_hDFCGF_CollagenIII: BioMAP Diversity Plus: hDFCGF Assay for Collagen III Biomarker Activity (AID 2283056). Particulars: primary human foreskin fibroblasts; actives raise or lower the signal. Put shortly:
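Human foreskin fibroblast primary cultures sampled 24 h after dosing; Collagen III quantified by ELISA. Signal fitted bidirectionally against DMSO baseline.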

Read-out in test [19]: Epidermal growth factor receptor (EGFR), EGFR (gene 1956)
The experiment in a line: BSK_hDFCGF_EGFR: BioMAP Diversity Plus: hDFCGF Assay for Epidermal growth factor receptor (EGFR) Biomarker Activity (AID 2283057). The note with it: primary human foreskin fibroblasts; actives raise or lower the signal. In a few lines:
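ELISA readout of EGFR on human dermal fibroblasts (primary foreskin cells), 24 h post-dosing; bidirectional curve fit vs DMSO baseline, gain or loss of signal scored.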

Read-out in test [20]: Interleukin-8 (IL8), CXCL8 (gene 3576)
Put plainly: BSK_hDFCGF_IL8: BioMAP Diversity Plus: hDFCGF Assay for Interleukin-8 (IL8) Biomarker Activity (AID 2283058). The note with it: primary human foreskin fibroblasts; actives raise or lower the signal. Put shortly:
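Primary human foreskin fibroblasts (hDFCGF system) dosed with chemical; IL-8 measured by ELISA 24 hours later. Bidirectional curve fitting relative to DMSO baseline; cytotoxicity tracked in parallel cultures by SRB total protein staining.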

The term AC50 denotes the midpoint of the concentration-response curve, whichever way the signal moves.

`CN/C(=N\[N+](=O)[O-])NCc1cnc(Cl)s1`: the result in test [1], in test [2], in test [3], in test [4], in test [5] and in test [6] was inactive. Besides, the result in test [7], in test [8], in test [9], in test [10], in test [11] and in test [12] was inactive. The result in test [13], in test [14], in test [15], in test [16], in test [17] and in test [18] was inactive. The outcome in [19] and in [20] was inactive.

Regarding `N#Cc1c[nH]cc1-c1cccc2c1OC(F)(F)O2`, the result in test [1], in [2], in test [3], in test [4], in [5] and in [6] was inactive. Also, the outcome in [7], in test [8], in test [10], in test [11], in [12] and in test [14] was inactive. Also, the outcome in test [15], in test [16], in test [17], in [18], in test [19] and in [20] was inactive. Also, the results for the AC50 in [9] and in test [13] were 20 µM (active) and 22.7 µM (active), respectively.

`COP(=S)(OC)Oc1ccc([N+](=O)[O-])c(C)c1`: the outcome in test [1], in [2], in test [3], in test [4], in test [5] and in [6] was inactive. In addition, the result in [7], in test [8], in [9], in test [10], in [11] and in [12] was inactive. In addition, the outcome in test [13], in test [14], in test [16], in test [17], in test [19] and in test [20] was inactive. For the same compound, the figures for the half-maximal activity concentration (AC50) in [15] and in test [18] were 14 µM (active) and 22.7 µM (active), respectively.

Consider `COP(=O)(OC)O/C(C)=C/C(=O)N(C)C`, for which the outcome in test [1], in test [2], in [3], in test [4], in test [5] and in test [6] was inactive. In addition, the outcome in [7], in [8], in test [9], in [10], in test [11] and in test [12] was inactive. The result in test [13], in [14], in test [15], in test [16], in test [17] and in test [18] was inactive. Further, the outcome in [19] and in test [20] was inactive.

With `COc1ccc(-c2ccccc2)cc1NNC(=O)OC(C)C`, the result in [1], in test [2], in test [3], in test [4], in test [5] and in test [6] was inactive. The outcome in [7], in [8], in [9], in test [10], in [11] and in test [12] was inactive. Besides, the result in test [13], in test [14], in test [15], in test [16], in [17] and in test [18] was inactive. For the same compound, the outcome in test [19] and in test [20] was inactive.

Take `CC(C)C1(C)N=C(c2ncccc2C(=O)O)NC1=O` (centres undefined): the outcome in [1], in [2], in test [3], in test [4], in test [5] and in test [6] was inactive. Moreover, the outcome in test [7], in test [8], in test [9], in test [10], in [11] and in test [12] was inactive. Moreover, the outcome in test [13], in test [14], in [15], in test [16], in test [17] and in test [18] was inactive. Besides, the result in test [19] and in test [20] was inactive.

In the case of `Cc1c(COC(=O)[C@@H]2[C@H](/C=C(\Cl)C(F)(F)F)C2(C)C)cccc1-c1ccccc1`, the outcome in test [1], in [2], in test [3], in test [4], in test [5] and in test [6] was inactive. The outcome in test [7], in [8], in [9], in test [10], in test [11] and in test [12] was inactive. Besides, the outcome in [14], in test [15], in test [16], in test [17], in test [19] and in [20] was inactive. Also, in test [13], the AC50 was 18.1 µM (active).
